# Experimental data as given in ChEMBL document CHEMBL3988442, “University of Dundee, Small-Polar-MMV Screening Library” (2021).
# The campaign covered roughly 38,000 compounds. About 1,200 (3.2%) showed an effect of 50% or more. The median lay at about -58%. The sample holds strong results, similar compounds and a random draw of the others, so the mix is not that of the screen.
# Test system: Plasmodium falciparum
# Assay: Calibr Malaria Delayed Death Assay SOP
# Assay type: functional, organism-based
# Parameters: scale not given: in the data most compounds retested in dose-response had high values
# Details: concentration 4.99e-06 (unit not given; other assays of the set use mol/L)
row,SMILES,Percent Effect
1,Cc1cc2ccccc2n1CCC(=O)NCCN(C)S(C)(=O)=O,-87.62%
2,CO[C@H]1CN(C(=O)c2ccnnc2)[C@@H]2COC[C@H]12,-17.32%
3,CN1CCOC(CNC(=O)C2(c3cccc(C(F)(F)F)c3)CCCC2)C1 (stereo unspecified),55.27%
4,CCC(CNC(=O)c1cncc(Br)c1)N1CCc2ccccc2C1 (stereo unspecified),65.67%
5,CCc1nc(C(=O)N2CCOCC2)nn1-c1ccccc1Cl,-27.32%
6,CC(NC(=O)c1ccc(Cl)cc1)c1nnc(SCC(=O)O)n1C (stereo unspecified),-106.5%
7,OC1CCN(Cc2ccc(CNc3ccc(Cl)cn3)cc2)CC1,-61.51%
8,Cc1nc(N2CCCC2)nc2c1CN(C(C)C)CC2.O=C(O)C(F)(F)F,-39.09%
9,Cc1ccc(C(C)(O)CNC(=O)CCn2ccnc2C(C)C)o1 (stereo unspecified),-68.59%
10,COc1cccc(CN2CCC3(CC(Nc4ccncn4)C3)C2)c1F (stereo unspecified),-62.87%
11,CS(=O)(=O)NCc1nnc2n1CCN(Cc1cccnc1)C2,-124.8%
12,COc1ccccc1NCC(=O)NCc1scnc1C,-101.9%
13,CN1CCN(c2ccccc2CNC(=O)Cc2ccccc2F)CC1,75.84%
14,CN1CCN(C[C@@H]2CN(C(=O)NCC3CCCCC3)C[C@@H]2CO)CC1,-32.18%
15,CCS(=O)(=O)N1CCCn2nnc(CNC(C)=O)c2C1,-63.27%
16,Cc1oc(-c2nc(C#N)c(N(C)C)o2)cc1S(=O)(=O)N1CCCCCC1,-117.8%
17,COc1ncc(C(=O)N2CCC(c3nc(C)n4ccsc34)CC2)cn1,-121.9%
18,Cc1ccc(-c2cc(CNc3ncnc4c3CCNCC4)no2)cc1,62.41%
19,O=C(CN(CC(O)c1ccc(F)cc1)C1CC1)Nc1cccnc1 (stereo unspecified),-24.09%
20,COc1ccc(CN2C[C@@H]3COC[C@H](N4CCN(C)CC4)[C@@H]3C2)cc1.O=C(O)C(F)(F)F.O=C(O)C(F)(F)F.O=C(O)C(F)(F)F,39.43%
21,OC1=C2C(=Nc3n[nH]c(O)c3C2c2ccccc2Cl)CCC1 (stereo unspecified),-169.8%
22,COc1ccc2c(c1)OCC(CNC(=O)c1ccc3[nH]nnc3c1)C2 (stereo unspecified),-64.67%
23,Cc1cccc2c1OCCC2NCc1c(C)nn(C)c1N(C)C (stereo unspecified),-2.294%
24,CN(C)C(C(=O)N1CC(Oc2ccccc2F)C1)c1ccc(F)cc1 (stereo unspecified),62.88%
25,O=C(Cc1cccs1)N1CCn2cc(Cn3cccn3)nc2C1.O=C(O)C(F)(F)F,-86.13%
26,Fc1cnc(N2C[C@H]3CCC[C@@]3(COc3ccccn3)C2)nc1.O=C(O)C(F)(F)F.O=C(O)C(F)(F)F,3.485%

row,SMILES,Percent Effect
1,COc1ccccc1C1(CNc2ccc(C(=O)N(C)C)cn2)CC1,-78.51%
2,CCC1CCCCN1Cc1ncc(C(C)(C)C)o1 (stereo unspecified),70.27%
3,Cc1cc(Br)ccc1NCc1ccc(C(=O)N(C)C)[nH]1,-35.81%
4,CC(=O)Nc1nc(CS(=O)(=O)Cc2ccccc2)cs1,-16.97%
5,Cn1cc(CN2CCCC23CCN(c2nc4ccccc4s2)CC3)cn1,50.94%
6,Cc1cc(C(=O)N2CCCC(c3cc(C(F)(F)F)[nH]n3)C2)[nH]n1 (stereo unspecified),-117%
7,Cc1ccc(CN(c2cc(C)nc3nc(C(F)(F)F)nn23)C2CC2)cc1,93.63%
8,CC(C)Cn1ncc(C(=O)NS(=O)(=O)C2CCCC2)c1C1CC1,-142.6%
9,Cc1cc(C)n(CCCN(C)C(=O)C2COc3ccccc3C2)n1 (stereo unspecified),-44.86%
10,CCN1CCCC(O)(CNCc2ccc3c(c2)OCO3)C1 (stereo unspecified),14.07%
11,CNC(=O)c1ccc(CNC(=O)c2ccc(Cl)cc2F)cc1,-28.69%
12,CS(=O)(=O)N1C[C@H]2CN(CC3CC3)C(=O)[C@H]2C1,-17.38%
13,O=C1NCC2(CCCN(Cc3ccccc3OCCO)C2)O1 (stereo unspecified),-55.51%
14,CCC(=O)N(CCN(C)C)Cc1ccc(F)c(F)c1,39.58%
15,Cc1nc(C)c2c(n1)CCN(Cc1ccco1)CC2,-20.07%
16,Cc1ncc2c(n1)CN(Cc1nc3ccccc3o1)CC2,-59.98%
17,N#Cc1ccc(CNC2CCN(CCc3ccncc3)CC2)cc1,54.87%
18,O=C(NCc1c[nH]c(=O)[nH]c1=O)C1CCOc2ccccc2C1 (stereo unspecified),-114.6%
19,CCNC(=O)[C@@H]1C[C@H](N)CN1c1cc(C(F)(F)F)nc(N(C)C)n1,19.6%
20,c1cc(-c2c[nH]nc2C2CCCCC2)nc(N2CCCCCC2)n1,-3.373%
21,CCn1cc(CN2CCCC(COc3ccccc3F)C2)cn1 (stereo unspecified),72.55%
22,COc1cccc(CN(C)Cc2nc(C(C)C)no2)c1,-65.15%
23,O=C(Nc1nccs1)c1csc(NC2CCCC2)n1,-183.6%
24,CNc1cc(C)nc(N2C[C@H](C3CC3)[C@@H](N)C2)n1,87.7%
25,COc1cccc(OCCNS(=O)(=O)Cc2ccccc2)c1,-90.07%
26,O=C(O)C(F)(F)F.O=C(c1cccs1)N1CCOCC2(C1)CN(c1cccnc1)C(=O)CO2 (stereo unspecified),-98.48%

row,SMILES,Percent Effect
1,O=C(COc1cccc2c1CCC2=O)NCc1ccccc1Cl,-71.52%
2,CC(O)CN1CCN(C(=O)CCOC(C)C)CC1 (stereo unspecified),-34.58%
3,O=C(O)C(F)(F)F.O=C(O)C(F)(F)F.O=C(c1ccco1)N1C[C@H]2CCCN(Cc3ccncc3)[C@H]2C1,-22.95%
4,CCOCC1CN(C(=O)c2cnccn2)Cc2cnn(CC3CC3)c21.O=C(O)C(F)(F)F (stereo unspecified),-137.9%
5,CCCN1CCC(c2nc3ccc(-c4cccc(OC)c4)cn3n2)CC1.O=C(O)C(F)(F)F,-29.22%
6,Nc1nc2c(c(N3CCCC(CN4CCCC4=O)C3)n1)CCNCC2 (stereo unspecified),-109.9%
7,O=C(C(c1ccccc1)S(=O)(=O)c1ccccc1)N1CCCCC1 (stereo unspecified),-134.4%
8,CC(C(=O)N1CCc2sccc2C1)N1CCCN(C2CC2)CC1 (stereo unspecified),19.49%
9,CCN(CC)Cc1nnc2sc(-c3cc(C(C)C)[nH]n3)nn12,-70.51%
10,COCCN1C[C@@H]2CN(C(=O)[C@H]3CCCO3)C[C@@H]2C1=O,-140.9%
11,CNC(=O)c1cc2c(nc1NCC(C)C)CCN(c1ccncn1)CC2.O=C(O)C(F)(F)F,13.05%
12,CCS(=O)(=O)c1ccc(N2CCC(NC(C)=O)CC2)cc1,-87.36%
13,CC[C@H]1CN2CC[C@H]1C[C@@H]2CNC(=O)NC1CCCCC1,-27.77%
14,CN(C)c1cc(CNC(=O)c2n[nH]c(=O)c3ccccc23)ccn1,-121.9%
15,O=C(NCCc1c[nH]c2ccc(F)cc12)C1(n2cnnn2)CCCCC1,0.821%
16,CC(NCC1(N(C)C)CCOCC1)c1ccc(SC(F)F)cc1 (stereo unspecified),51.19%
17,CCC(O)(CNCc1ncc[nH]1)c1ccc(Br)cc1 (stereo unspecified),65.85%
18,O=C(C1CCC1)N1CCC(C2CCN(Cc3ccc(Cl)cc3)C2)CC1 (stereo unspecified),64.14%
19,CCOc1cccc(CNC(=O)NCC(O)c2cccc(F)c2)c1 (stereo unspecified),-6.007%
20,Cc1ccc(CS(=O)(=O)NCc2ccco2)cc1,-37.35%
21,CCS(=O)(=O)NCCNCc1ccc(Cl)c2cccnc12,60.34%
22,O=c1[nH]nc2c(S(=O)(=O)N3CCCCC3)cccn12,-53.1%
23,Cc1cccc2c1OCCCC2NCc1nnc2n1CCCCC2 (stereo unspecified),-75.07%
24,Cc1c(F)cc(C(=O)O)cc1S(=O)(=O)Nc1ccc(F)c(C#N)c1,-35.67%
25,O=C(NCc1cnn2cccnc12)c1cccc(CC2CCNCC2)c1,65.91%
26,CS(=O)(=O)CC(=O)N1C[C@H]2CCC[C@@]2(COCc2ccncc2)C1.O=C(O)C(F)(F)F,-43.79%

row,SMILES,Percent Effect
1,COc1cccc(C2(C(=O)NC3CCc4nccn4C3)CCCC2)c1 (stereo unspecified),52%
2,CSCC(=O)N(C)Cc1ccccc1,-13.25%
3,Cc1ccc(C)c(Oc2ccc(CNC(=O)C3CCC(=O)N3)cn2)c1 (stereo unspecified),-45.06%
4,CCNc1ccnc(CN2CCCC2C(=O)Nc2nccs2)c1 (stereo unspecified),94.9%
5,NC(=O)CCC1CCCN(c2ccc3c(Cl)ccnc3c2F)C1 (stereo unspecified),-15.33%
6,O=C(c1ccc(-n2cnnc2)cc1)N1CCC(Nc2cccnn2)CC1,-15.7%
7,CCC(CO)NCc1ccc(-c2ccc(Br)cc2)o1.Cl (stereo unspecified),45.11%
8,CNc1nc(C)cc(NCc2cc(C)cc3c(C)c(C)[nH]c23)n1,92.52%
9,Cc1nc(C)n(CC2CCCN2Cc2ncc(-c3ccccc3)o2)n1 (stereo unspecified),26.63%
10,CC(C(=O)NCC1CCCCC1)S(=O)(=O)Cc1csc(-c2cccs2)n1 (stereo unspecified),-110.5%
11,O=C(N1CCCC1)N1CCC2(CCCN(CCOc3ccccc3)C2)C1.O=C(O)C(F)(F)F (stereo unspecified),-4.272%
12,COc1ccc(Oc2cccc(C#N)n2)cc1CN1CCCC1,-26.21%
13,O=C(c1ccc(Cn2cccc2)cc1)N1CCN(CCO)CC1,-124.1%
14,Cc1[nH]c(=O)[nH]c(=O)c1CN1CCCC(CCc2ccccc2F)C1 (stereo unspecified),-31.73%
15,CN1CCC(N2CCC(C(=O)N(C)C)CC2)CC1.O=C(O)C(F)(F)F.O=C(O)C(F)(F)F,-35.37%
16,CCOCCN1CCN(CC(O)c2ccc(C(F)(F)F)cc2)CC1 (stereo unspecified),21.93%
17,COCCCn1c(CN2CCCCO2)cnc1S(=O)(=O)C1CCCC1,-131.1%
18,CCc1nc(C)c(C(=O)N[C@@H]2c3ccccc3C[C@@H]2O)o1,-65.76%
19,Cc1nc(C)n(CC2CCCN2Cc2nc(N)c3ccccc3n2)n1 (stereo unspecified),-104.3%
20,CN1CCCN(c2nc(C3CCCC3)nc3c2cnn3C)CC1,-58.12%
21,Cc1c(C)n(CC(O)CN2CCCCCC2)c2c(Cl)cccc12 (stereo unspecified),50.38%
22,O=S(=O)(NCCCn1cccn1)c1ccc2c(c1)CCC2,-131.9%
23,CN(C)CCC(Nc1nc(N)nc2c1CCNCC2)c1ccccc1 (stereo unspecified),-67.64%
